Reference: PubChem BioAssay (Tox21)
Unmarked numbers belong to inactive results. Records with an inconclusive call do not appear. A call without a number means that no potency is given here. Active and inactive are the calls of the source. Unless noted, calls come from the whole dose curve; as a rule, active = well fitted curve in the direction sought with a large enough effect in the repeat runs; inconclusive = weak or mixed curves; inactive = no such curve, though single readings can be large; an effect the other way counts as inactive or inconclusive.

Tests used:
[1] = qHTS assay to identify small molecule agonists of the hypoxia (HIF-1) signaling pathway - cell viability counter screen (AID 1224844; calls by dose curve; note: nearly all actives have a fitted effect of over 50% in size; note: potency is the fitted concentration of half-maximal effect)
Procedure, shortened: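 Multiplexed with the HRE beta-lactamase assay, this viability read used CellTiter-Glo luminescence (30 min, RT) on HRE-bla ME-180 cells treated 17 hrs with compounds in 0.5% dialyzed FBS medium.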

[2] = qHTS assay to identify small molecule agonists of H2AX (AID 1224845; active = well fitted activation curve with a large enough effect in the signal ratio in the repeat runs, not every such curve was filed as active; the % refers to the signal ratio)
Procedure, shortened: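 Phospho-H2AX Ser139 measured by HTRF (ex 320 nm; em 665 and 620 nm) after 24 hr antibody incubation. Compounds, 15 concentrations, 0.76% DMSO, were applied to CHO-K1 cells for 3hr at 37C before lysis.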

[3] = qHTS assay to identify small molecule agonists of the hypoxia (HIF-1) signaling pathway (AID 1224846; active = well fitted activation curve with a large enough effect in the signal ratio in the repeat runs, not every such curve was filed as active; the % refers to the signal ratio)
Procedure, shortened: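 Hypoxia-pathway activation was scored as increased beta-lactamase from an HRE-controlled reporter in ME-180 cells; plated at 2,000 cells per well with 0.5% dialyzed FBS, they were exposed 17 hrs to compounds and then given CCF4-AM.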

[4] = qHTS assay to identify small molecule agonists of the estrogen related receptor (ERR) signaling pathway from Tox21 library (AID 1224849; calls by dose curve; note: nearly all actives have a fitted effect of over 15% in size); conditions: ERR reporter cell line, ONE-Glo luciferase, 18 h; at 92.4 µM (top of the series) unless noted
Procedure, shortened: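 Six hours post-seeding at 37 C/5% CO2, ERR cells receive DMSO-solubilised compounds; after 18 h at 37 C, ONE-Glo reagent is applied and luminescence recorded.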

[5] = qHTS RealTime-Glo MT Cell Viability Assay in HepG2 cells - 24 hour (AID 1224867); note: nearly all actives have a fitted effect of over 50% in size
Procedure, shortened: (§1)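 HepG2 cells (600/well) were dispensed with RealTime-Glo reagents, incubated 5 h at 37 °C, then treated with compounds in DMSO for up to 40 h. Nonlytic NanoLuc luminescence reflecting viable cells was read at each stated time point.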

[6] = A CellTox Green Cytotoxicity Assay to monitor cytotoxicity in HEK293 cells - 0 hour (AID 1224869); note: nearly all actives have a fitted effect of over 50% in size
Procedure, shortened: (§2)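 Seeding of HEK293 cells together with cytotoxicity dye preceded a 5 h incubation at 37 C/5% CO2. Test compounds in DMSO were then added and fluorescence monitored across 40 h.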

[7] = A CellTox Green Cytotoxicity Assay to monitor cytotoxicity in HEK293 cells - 40 hour (AID 1224871); note: nearly all actives have a fitted effect of over 45% in size; note: potency is the fitted concentration of half-maximal effect
Procedure, shortened: as §2

[8] = qHTS RealTime-Glo MT Cell Viability Assay in HepG2 cells - 8 hour (AID 1224873); note: nearly all actives have a fitted effect of over 55% in size
Procedure, shortened: (§3)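 Real-time viability: cells seeded at 600 per well together with NanoLuc and cell-permeant prosubstrate, compounds added after 5 h incubation. Luminescence tracked at 0, 8, 16, 24, 32 and 40 h of exposure.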

[9] = qHTS RealTime-Glo MT Cell Viability Assay in HEK293 cells - 40 hour (AID 1224874); conditions: RealTime-Glo luminescence; max response: stronger effect = lower value; note: nearly all actives have a fitted effect of over 50% in size; note: potency is the fitted concentration of half-maximal effect
Procedure, shortened: (§4)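 Tox21 screen in HEK293 using RealTime-Glo MT chemistry, with cells and reagent co-dispensed. Luminescence proportional to viable cell number was captured at intervals during 40 h compound exposure at 37 C.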

[10] = A CellTox Green Cytotoxicity Assay to monitor cytotoxicity in HEK293 cells - 24 hour (AID 1224875); note: nearly all actives have a fitted effect of over 45% in size
Procedure, shortened: as §2

[11] = A CellTox Green Cytotoxicity Assay to monitor cytotoxicity in HepG2 cells - 16 hour (AID 1224876); note: nearly all actives have a fitted effect of over 45% in size
Procedure, shortened: (§5)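 Nonlytic assay: viable cells exclude the dye, so fluorescence scales with cell death. HepG2 at 600 cells/well, compounds added after 5 h, signal read across 40 h.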

[12] = qHTS RealTime-Glo MT Cell Viability Assay in HepG2 cells - 32 hour (AID 1224877); note: nearly all actives have a fitted effect of over 55% in size
Procedure, shortened: as §1

[13] = A CellTox Green Cytotoxicity Assay to monitor cytotoxicity in HepG2 cells - 24 hour (AID 1224878); note: nearly all actives have a fitted effect of over 45% in size; note: potency is the fitted concentration of half-maximal effect
Procedure, shortened: as §5

[14] = A CellTox Green Cytotoxicity Assay to monitor cytotoxicity in HepG2 cells - 40 hour (AID 1224879); note: nearly all actives have a fitted effect of over 40% in size; note: potency is the fitted concentration of half-maximal effect
Procedure, shortened: as §5

[15] = qHTS RealTime-Glo MT Cell Viability Assay in HEK293 cells - 0 hour (AID 1224880); note: nearly all actives have a fitted effect of over 45% in size; note: potency is the fitted concentration of half-maximal effect
Procedure, shortened: as §4

[16] = qHTS RealTime-Glo MT Cell Viability Assay in HEK293 cells - 32 hour (AID 1224868)
Procedure, shortened: (§6)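 HEK293 cells seeded with NanoLuc/prosubstrate reagent, rested 5 h at 37 C, then dosed and kept at 37 C up to 40 h. Nonlytic real-time luminescence from viable cells read at 0, 8, 16, 24, 32 and 40 h.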

[17] = qHTS RealTime-Glo MT Cell Viability Assay in HepG2 cells - 40 hour (AID 1224870); note: nearly all actives have a fitted effect of over 50% in size
Procedure, shortened: as §3

[18] = qHTS RealTime-Glo MT Cell Viability Assay in HEK293 cells - 16 hour (AID 1224872)
Procedure, shortened: as §6

[19] = qHTS assay to identify small molecule agonists of H2AX - cell viability counter screen (AID 1224847; calls by dose curve;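 note: wild-type CHO-K1 cells; top concentration of the series differs between compounds; nearly all actives have a fitted effect of over 30% in size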)
Procedure, shortened: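 Counter-screen for viability: CellTiter-Glo ATP luminescence read after 3 h compound treatment (15-point titration, 0.76% DMSO final) of CHO-K1 cells at 37C, with 30 min room-temperature reagent incubation.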

[20] = qHTS assay to identify small molecule antagonists of the estrogen related receptor (ERR) signaling pathway from Tox21 library (AID 1224848); note: nearly all actives have a fitted effect of over 50% in size
Procedure, shortened: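 Antagonist-mode screen of the Tox21 10K library in an NTP-provided ERR reporter cell line; 18 h compound exposure at 37 C, luminescence measured with ONE-Glo.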

**Q.** For `CC(=O)[C@@]1(O)CC[C@H]2[C@@H]3C[C@H](C)C4=CC(=O)CC[C@]4(C)[C@H]3CC[C@@]21C`, which Potency [1] is on record?
**A.** Its Potency is “inactive”.

**Q.** What about the Potency [2] of the same molecule?
**A.** Its Potency is “inactive”.

**Q.** What about the outcome [3] of the same molecule?
**A.** Its outcome is “inactive”.

**Q.** And the activity change, positive = activation [4]?
**A.** Its activity change, positive = activation is -36.6% [at 42.5 µM].

**Q.** What about the Potency [5] of the same molecule?
**A.** The Potency was “inactive”.

**Q.** And the Potency [6]?
**A.** The Potency was “inactive”.

**Q.** What about the Potency [7] of the same molecule?
**A.** Its Potency is “inactive”.

**Q.** What about the Potency [8] of the same molecule?
**A.** The Potency was “inactive”.

**Q.** And the Potency [9]?
**A.** Its Potency is 19 µM (active).

**Q.** What about the Potency [10] of the same molecule?
**A.** Its Potency is “inactive”.

**Q.** What about the Potency [11] of the same molecule?
**A.** Its Potency is “inactive”.

**Q.** What about the Potency [12] of the same molecule?
**A.** Its Potency is “inactive”.

**Q.** And the Potency [13]?
**A.** The Potency was “inactive”.

**Q.** And the Potency [14]?
**A.** The Potency was “inactive”.

**Q.** And the Potency [15]?
**A.** The Potency was 6.74 µM (active).

**Q.** Which Potency [1] does the source give for `CCCCCCCCCCCCCCC1CO1` (stereo not drawn) here?
**A.** The Potency was “inactive”.

**Q.** And the Potency [2]?
**A.** The Potency was “inactive”.

**Q.** What about the outcome [3] of the same molecule?
**A.** The outcome was “inactive”.

**Q.** What about the Potency [5] of the same molecule?
**A.** The Potency was “inactive”.

**Q.** And the Potency [16]?
**A.** The Potency was “inactive”.

**Q.** And the Potency [6]?
**A.** Its Potency is “inactive”.

**Q.** What about the Potency [17] of the same molecule?
**A.** Its Potency is “inactive”.

**Q.** And the Potency [7]?
**A.** The Potency was “inactive”.

**Q.** What about the Potency [18] of the same molecule?
**A.** The Potency was “inactive”.

**Q.** And the Potency [8]?
**A.** The Potency was “inactive”.

**Q.** And the max response [9]?
**A.** Its max response is 0.82%.

**Q.** And the Potency [10]?
**A.** The Potency was “inactive”.

**Q.** What about the Potency [11] of the same molecule?
**A.** Its Potency is “inactive”.

**Q.** What about the Potency [12] of the same molecule?
**A.** The Potency was “inactive”.

**Q.** What about the Potency [13] of the same molecule?
**A.** The Potency was “inactive”.

**Q.** What about the Potency [14] of the same molecule?
**A.** Its Potency is “inactive”.

**Q.** What about the Potency [15] of the same molecule?
**A.** Its Potency is “inactive”.

**Q.** Which Potency [1] does the source give for `C[Si](C)O[Si](C)(C)O[Si](C)(C)O[Si](C)C` here?
**A.** Its Potency is “inactive”.

**Q.** What about the Potency [2] of the same molecule?
**A.** Its Potency is “inactive”.

**Q.** What about the outcome [3] of the same molecule?
**A.** The outcome was “inactive”.

**Q.** And the Potency [5]?
**A.** The Potency was “inactive”.

**Q.** And the Potency [16]?
**A.** The Potency was “inactive”.

**Q.** What about the Potency [6] of the same molecule?
**A.** The Potency was “inactive”.

**Q.** And the Potency [17]?
**A.** Its Potency is “inactive”.

**Q.** What about the Potency [7] of the same molecule?
**A.** Its Potency is “inactive”.

**Q.** What about the Potency [18] of the same molecule?
**A.** Its Potency is “inactive”.

**Q.** What about the Potency [8] of the same molecule?
**A.** The Potency was “inactive”.

**Q.** What about the max response [9] of the same molecule?
**A.** The max response was 7.78%.

**Q.** And the Potency [11]?
**A.** The Potency was “inactive”.

**Q.** What about the Potency [12] of the same molecule?
**A.** The Potency was “inactive”.

**Q.** And the Potency [13]?
**A.** Its Potency is “inactive”.

**Q.** And the Potency [14]?
**A.** Its Potency is “inactive”.

**Q.** And the Potency [15]?
**A.** Its Potency is “inactive”.

**Q.** With `Cc1ccc2c(ccc3ccccc32)c1` as the molecule, how does the Potency [1] read?
**A.** Its Potency is “inactive”.

**Q.** What about the Potency [2] of the same molecule?
**A.** Its Potency is “inactive”.

**Q.** What about the outcome [3] of the same molecule?
**A.** The outcome was “inactive”.

**Q.** And the Potency [5]?
**A.** The Potency was “inactive”.

**Q.** What about the Potency [6] of the same molecule?
**A.** The Potency was “inactive”.

**Q.** And the Potency [7]?
**A.** Its Potency is “inactive”.

**Q.** What about the Potency [18] of the same molecule?
**A.** The Potency was “inactive”.

**Q.** And the Potency [8]?
**A.** The Potency was “inactive”.

**Q.** And the Potency [11]?
**A.** The Potency was “inactive”.

**Q.** And the Potency [12]?
**A.** The Potency was “inactive”.

**Q.** And the Potency [13]?
**A.** The Potency was “inactive”.

**Q.** And the Potency [14]?
**A.** The Potency was “inactive”.

**Q.** What does the source list for `O=C(O)Cn1c(C(=O)Nc2nc(-c3ccccc3Cl)cs2)cc2ccccc21`?
**A.** Potency [1]: 8.49 µM (active); Potency [2]: inactive; Potency [19]: inactive; Potency [20]: inactive; Potency [5]: inactive; Potency [6]: inactive; Potency [17]: inactive; Potency [7]: inactive; Potency [18]: inactive; Potency [8]: inactive; max response [9]: -2.19%; Potency [10]: inactive; Potency [11]: inactive; Potency [12]: inactive; Potency [13]: inactive; Potency [14]: inactive

**Q.** What does the source list for `CCCCCOC(=O)COc1cc(N2C(=O)C3=C(CCCC3)C2=O)c(F)cc1Cl`?
**A.** Potency [1]: inactive; Potency [2]: inactive; outcome [3]: inactive; Potency [5]: inactive; Potency [16]: inactive; Potency [6]: inactive; Potency [17]: inactive; Potency [7]: inactive; Potency [18]: inactive; Potency [8]: inactive; max response [9]: 4.37%; Potency [10]: inactive; Potency [11]: inactive; Potency [12]: inactive; Potency [13]: inactive; Potency [14]: inactive; Potency [15]: inactive

**Q.** Which Potency [1] does the source give for `CCCCCc1ccc(N)cc1` here?
**A.** The Potency was “inactive”.

**Q.** What about the Potency [2] of the same molecule?
**A.** The Potency was “inactive”.

**Q.** And the outcome [3]?
**A.** Its outcome is “inactive”.

**Q.** What about the Potency [5] of the same molecule?
**A.** The Potency was “inactive”.

**Q.** What about the Potency [16] of the same molecule?
**A.** Its Potency is “inactive”.

**Q.** And the Potency [6]?
**A.** The Potency was “inactive”.

**Q.** What about the Potency [17] of the same molecule?
**A.** Its Potency is “inactive”.

**Q.** What about the Potency [7] of the same molecule?
**A.** Its Potency is 49 µM (active).

**Q.** And the Potency [18]?
**A.** The Potency was “inactive”.

**Q.** What about the Potency [8] of the same molecule?
**A.** The Potency was “inactive”.

**Q.** What about the max response [9] of the same molecule?
**A.** The max response was -15.3%.

**Q.** And the Potency [12]?
**A.** The Potency was “inactive”.

**Q.** And the Potency [13]?
**A.** The Potency was 49 µM (active).

**Q.** What about the Potency [14] of the same molecule?
**A.** The Potency was 49 µM (active).

**Q.** What about the Potency [15] of the same molecule?
**A.** The Potency was “inactive”.
